Laboratory results reported in PubChem BioAssay (NCI).
Compounds without any hit were thinned out: in the full panel of roughly 79,000, 15% have a hit. A number with no mark means an inactive call. The source made the active and inactive calls. Cut-off read from the data, not from the text of the source: active = growth inhibition above about 70%; inactive = the rest.

Experiment: NCI Yeast Anticancer Drug Screen. Data for the rad50EPP+ strain (AID 151);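 note: 0% = growth of vehicle-treated control cultures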
Conditions: S. cerevisiae rad50 mutant strain, at 100.0 µM, stronger effect = higher value
How it was run: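 Growth inhibition read against vehicle controls in rad50EPP+ yeast, a strain altered in DNA damage repair, after compound exposure.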
With CCC/C(Cl)=N\OC(=O)Nc1cccc(C(F)(F)F)c1 the growth inhibition was 25%. [O-][n+]1c2ccc(O)cc2nc2ccc(Cl)cc21 showed a growth inhibition of 56%. For Clc1ccccc1C1OC1c1ccccc1Cl (stereo unspecified), the growth inhibition was 70% (active). Work on c1ccc2c(c1)c1ncccc1c1nccnc21 yielded a growth inhibition of 63%. For CC(=O)Nc1ccc2c(c1)C(=Nc1ccc(C(=O)O)cc1)c1ccccc1-2, the growth inhibition was 92% (active). For COc1ccc(OC)c2cc3ccccc3cc12, the growth inhibition was 60%. COc1cc(C2c3cc4c(cc3OC(NNc3ccccc3)C2C)OCO4)cc(OC)c1OC (stereo unspecified) showed a growth inhibition of 67%. For O=C1c2cc([N+](=O)[O-])ccc2-c2cccc(F)c21, the growth inhibition was 75% (active). In the case of CCCCCCCCCCCC(=O)N(C)C, the growth inhibition is reported as 90% (active). In the case of CCCCCCCCCCCC1=C(O)C(=O)C=C(O)C1=O, the growth inhibition is reported as 84% (active). With Cc1ccc(CSC(N)=Nc2ccccc2)cc1C the growth inhibition was 15%. In the case of CCCCCCCCCCC1CCC(=O)O1 (stereo unspecified), the growth inhibition is reported as 38%. In the case of O=[N+]([O-])c1cc(CCl)ccc1CCl, the growth inhibition is reported as 98% (active). For Nc1ccc2c(c1)C(=O)c1cccc(N)c1C2=O, the growth inhibition was 92% (active). For CCCCCCCCCCNC(=O)OCC, the growth inhibition was 81% (active). Molecule CC1=C(C)Cc2c(O)ccc(O)c2C1 has a growth inhibition of 58%. Work on COc1ccc2c(c1)C(=O)c1ccccc1C2 yielded a growth inhibition of 46%. For CCC(=O)OCCn1c2nc(=O)[nH]c(=O)c-2nc2cc(C)c(C)cc21, the growth inhibition was 88% (active). In the case of O=C(OCCN1CCCCCC1)C(c1ccsc1)C1CCCCC1 (stereo unspecified), the growth inhibition is reported as 2%. In the case of Oc1c(Br)cc(Br)cc1C1CCCCC1, the growth inhibition is reported as 87% (active). With CC1(C)[C@@H]2CC[C@]1(C)[C@H](OC(=O)CSC#N)C2 the growth inhibition was 50%.
